Screening results (PubChem)
GCN5L2 inh-1: inhibitors of human GCN5L2 histone acetyltransferase. Q92830. GCN5L2 HAT assay, ThioGlo1 CoA-SH fluorescence. Potency, µM (series often up to 58.9 µM), for the others: at the highest dose activity change, negative = inhibition, most hits filed as inhibitors. hit rate 0.21% among 390,000. AID 504327; also: potency is read from the fitted curve at half-maximal effect; % is scaled to controls: 0 for no effect and ±100 for the full control effect
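Preincubate 20nM GCN5L2 with compound 15 min, RT → add 50uM ThioGlo1 + 75uM H3(1-25) + 70uM acetyl-CoA → read fluorescence 0 and 20 min. Primary qHTS; fluorescent artifacts likely.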
uPA generation: cell surface uPA generation inhibition; cell surface uPA generation assay, qHTS; Potency, µM (highest dose often 38.3 µM), inactives show at the highest dose activity change, negative = inhibition, hits mostly inhibitors; hit rate 0.31% among 330,000; active = well fitted inhibition curve with a large enough effect; inconclusive = small, poorly fitted or top-dose-only effect; inactive = no such curve, though single readings can be large or run the other way; tested in mouse RAW 264.7 cells; also: potency is read from the fitted curve at half-maximal effect; % is scaled to controls: 0 for no effect and ±100 for the full control effect; nearly all actives have a fitted effect of over 55% in size
USP2a inh: blocks human ubiquitin-specific protease USP2a. Potency, µM (titrated, usually from 38.3 µM), for the others: at the top dose activity change, negative = inhibition, hits mostly inhibitors. USP2 core, Ub-CHOP2 coupled fluorogenic reporter, 485/531. AID 463254. O75604. hit rate 0.01% among 330,000;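 also: potency is read from the fitted curve at half-maximal effect; plate controls were DMSO wells for no effect and full inhibition by NEM control for full effect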
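USP2 core (10nM final) preincubated 30min RT with compound in 20mM Tris-HCl pH 8.0, 2mM CaCl2, 2mM beta-mercaptoethanol, 0.05% CHAPS; 25nM Ub-CHOP2 plus 25nM reporter substrate added, fluorescence (Ex485/Em531) read after 60min.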
BCR signal inh: inhibitors of chronic active B-cell receptor signaling. AID 493014. hit rate 0.05% among 340,000. ABC-DLBCL IkBa-CBG/CBR reporter, luminescence ratio, 4 h. Potency, µM (top dose mostly 46.1 µM), for inactives: top-dose activity change, negative = inhibition, hits mostly inhibitors; active = well fitted inhibition curve with a large enough effect in the signal ratio, with a control signal flat, not every such curve was filed as active; inconclusive = small, poorly fitted or top-dose-only effect, or effect the other way, or a change in a side signal; the % refers to the signal ratio;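 also: potency is read from the fitted curve at half-maximal effect; plate controls were basal doxycycline-induced cells for no effect and cells given 10 µM MG132 for full effect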
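Concentration-response series (up to 46 uM) were applied to TMD8 dual-reporter cells for 4 h at 37C with doxycycline. Green/red ratio, after filter-overlap correction, defined %Activity; red signal alone was normalised to basal cells and zero luminescence.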
Eya2 phos inh: blocks the phosphatase activity of human Eya2. O00167. recombinant Eya2, OMFP fluorescence dephosphorylation (OMFP is methylfluorescein phosphate). Potency, µM (series often up to 76.9 µM), inactives show at the top dose activity, negative = inhibition, actives largely listed as inhibitors. hit rate 0.006% among 330,000. AID 488837; also: potency is read from the fitted curve at half-maximal effect; % is scaled to controls: 0 for no effect and ±100 for the full control effect
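Eya2 protein (added as 0.2 uM solution) was preincubated with compound for 10 min at ambient temperature in 50 mM HEPES pH 7.5, 50 mM NaCl, 5 uM MgCl2, 0.05% BSA, 1 mM DTT. OMFP (added at 50 uM) then reacted 10 min; fluorescence read at 485/525 nm.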
RGS4 inh: inhibitors of human regulator of G protein signaling 4; P49798; Transcreener GDP fluorescence polarization, RGS4-accelerated GTP hydrolysis; Potency, µM (doses to about 114 µM), for the others: at the top dose activity change, negative = inhibition, usual class: inhibitors; hit rate 0.039% among 390,000; also: potency is read from the fitted curve at half-maximal effect; % is scaled to controls: 0 for no effect and ±100 for the full control effect; nearly all actives have a fitted effect of over 75% in size
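MLSMR compounds (23 nl, pin-transferred) preincubated 10 min at room temperature with a 500nM (2x) first reagent, then RGS4 at 900nM (2x) plus Transcreener GDP mix added; fluorescence polarization (620/688 nm) read before and after 90 min at 30 °C.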
GCN5L2 inh-2: confirmation of human GCN5L2 histone acetyltransferase inhibitors; shares compounds with GCN5L2 inh-1; GCN5L2 HAT, ThioGlo1 CoA fluorescence, 20 min; Potency, µM, actives largely listed as inhibitors; AID 588347; hit rate 70% among 140
* hit, by the source's call; ? = inconclusive; . = no result shown; [ ] = dose if it differs, or a comment. An excerpt weighted towards active compounds, which were near 0.52% of everything screened. Unless noted, calls follow the shape of the dose curve; as a rule, active = well fitted curve in the direction sought with a large enough effect; inconclusive = small, poorly fitted or top-dose-only effect, or another doubt; inactive = no such curve, though single readings can be large; an effect the other way counts as inactive or inconclusive.

SMILES	GCN5L2 inh-1	uPA generation	USP2a inh	BCR signal inh	Eya2 phos inh	RGS4 inh	GCN5L2 inh-2
C/C(=C\c1ccc(N(C)C)cc1)[N+](=O)[O-]	3%	.	1%	?	10%	?	.
O=Cc1c(C(=O)O)n(Cc2ccccc2F)c2ccccc12	-19%	-1%	2%	4%	7%	1%[56.9 µM]	.
Oc1c(Br)c(Br)c(Br)c(Br)c1Br	32µM*	12%	2%	?	-16%	-9%	14*
O=[N+]([O-])c1ccc(Nc2ccccc2)cc1	-9%	-23%	0%	0%	-7%	29%[11.4 µM]	.
CCCNC(=O)c1ccc2c(=O)c(O)c(-c3ccsc3)[nH]c2c1	32µM*	?	-1%	?	7%	0%	16*
COc1ccc(/C=N\N=C(N)N)cc1	-5%	-10%	-1%	-17%	-12%	-7%	.
O=C(O)CCC(=O)NCCC1=c2ccccc2=N/C1=C\c1c(O)n(Cc2ccc(F)cc2)c(=S)[nH]c1=O	18µM*	-2%	-1%	13%	17%	?	5.1*
O=C(O)CSCC(=O)N(Cc1ccccc1)c1nc(-c2ccccc2)c(-c2ccccc2)s1	11µM*	0%	-20%	6%	-13%	-42%	23*
